# Over roughly 18,000 sequences, “log2 normalized intensity” has its median near 0.39; the highest 2% begin near 6.6. For the sample, the highest values were picked, then their nearest neighbours and some sequences at random.
# Molecular target: T1, HNF4alpha2 (COS-7 nuclear extract) (Homo sapiens, UniProt P41235 1-474)
# T1 sequence: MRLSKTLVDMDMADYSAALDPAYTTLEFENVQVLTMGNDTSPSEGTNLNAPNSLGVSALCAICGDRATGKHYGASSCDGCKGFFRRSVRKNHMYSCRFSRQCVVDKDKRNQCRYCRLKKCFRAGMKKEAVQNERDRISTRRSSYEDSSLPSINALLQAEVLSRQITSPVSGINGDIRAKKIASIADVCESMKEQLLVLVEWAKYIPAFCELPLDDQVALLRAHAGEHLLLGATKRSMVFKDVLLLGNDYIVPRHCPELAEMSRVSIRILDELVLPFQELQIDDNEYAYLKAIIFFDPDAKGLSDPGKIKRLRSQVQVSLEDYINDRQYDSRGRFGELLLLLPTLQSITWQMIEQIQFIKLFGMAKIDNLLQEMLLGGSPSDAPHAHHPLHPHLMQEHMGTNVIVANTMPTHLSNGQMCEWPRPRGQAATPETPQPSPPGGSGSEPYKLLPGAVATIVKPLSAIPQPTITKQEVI
# Assay: protein-binding microarray; COS-7 nuclear extract on double-stranded Agilent 4x180k PBM; binding buffer, salt, pH and temperature not given in the material; high values mean tight binding
# Conditions: chain copies: 2; label: 3' end of strand 1 on the slide; dsDNA, one strand shown
# Outline: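 Using CaPO4, COS-7 cells were transiently transfected with a human HNF4α isoform expression vector, and their nuclear extracts were applied to a custom Agilent SurePrint G3 4x180k double-stranded oligonucleotide array (~60 nt; ~44,000 test sequences in quadruplicate). Bound HNF4α was imaged at 2-µm resolution with an Agilent G2565CA scanner. Agilent software supplied the background-corrected, normalized gProcessedSignal that serves as the binding signal.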
row,Sequence,binding signal
1,GGACTTTGGCCCTCAGCCCAATGTGGTAGGGCCTAGGGAGATTAGAGTATCGGTCGA,5.47 log2 normalized intensity
2,TTCCCTCATGATTTAGTAAGTTCAAGAAGAGCCTAGGGAGATTAGAGTATCGGTCGA,0.956 log2 normalized intensity
3,ATGTTAGTCTTGAGTCCCAAAGTCCAAAGGGCCTAGGGAGATTAGAGTATCGGTCGA,5.42 log2 normalized intensity
4,ACATCAGAAGTTGGACTTTGTACATTCCAAGCCTAGGGAGATTAGAGTATCGGTCGA,7.69 log2 normalized intensity
5,AGATCAGATGGGGTGAACTTTGGACCACATGCCTAGGGAGATTAGAGTATCGGTCGA,7.41 log2 normalized intensity
6,TGCCCAGCTTGAATCACTCACTGACCTCTTGCCTAGGGAGATTAGAGTATCGGTCGA,3.98 log2 normalized intensity
7,CTAGTGTACAGGTGACCTTTGGAATGAACCGCCTAGGGAGATTAGAGTATCGGTCGA,7.14 log2 normalized intensity
8,CAGTACTGAAACATGCCTATGACCGAGGGTGCCTAGGGAGATTAGAGTATCGGTCGA,0.809 log2 normalized intensity
9,CACAAAAAGGCTGTCACACTTGCCCTTTGCGCCTAGGGAGATTAGAGTATCGGTCGA,4.82 log2 normalized intensity
10,TCTGGGATGTTGGGAGGAGTGGACTTTGATGCCTAGGGAGATTAGAGTATCGGTCGA,5.99 log2 normalized intensity
11,GGCGCCGCTCTGAGTGACCTTTCACCCGCGGCCTAGGGAGATTAGAGTATCGGTCGA,6.81 log2 normalized intensity
12,CAACTTTCTCCTCCAGGACCTTGCCCTTTAGCCTAGGGAGATTAGAGTATCGGTCGA,4.23 log2 normalized intensity
13,CCAGGGACTTTGAACACTTCTTTGTTACTTGCCTAGGGAGATTAGAGTATCGGTCGA,2.44 log2 normalized intensity
14,GTTAGGAAACACTCTGTTTGTAAAGTCTACGCCTAGGGAGATTAGAGTATCGGTCGA,0.577 log2 normalized intensity
15,TAGGTTTGTGAGTCCAAAGGTCAGCCGGGGGCCTAGGGAGATTAGAGTATCGGTCGA,7.74 log2 normalized intensity
16,GGGTCAGAACCTGCCCATGACCTTTGGACTGCCTAGGGAGATTAGAGTATCGGTCGA,11.1 log2 normalized intensity
17,GCAAGCTTGACCTTTGATCCAGGCTCAGTGGCCTAGGGAGATTAGAGTATCGGTCGA,7.48 log2 normalized intensity
18,AATCCCCTTCAAGTCTGAGATGAAGAGGCCGCCTAGGGAGATTAGAGTATCGGTCGA,0.649 log2 normalized intensity
19,TAAGACTAACCTTTGACCATCCACGGATGCGCCTAGGGAGATTAGAGTATCGGTCGA,4.62 log2 normalized intensity
20,GAAAAAGCTGACGCCCCACCCCCTCCACCCGCCTAGGGAGATTAGAGTATCGGTCGA,6.44 log2 normalized intensity
21,CTTCTGCCCCCGCAGACCCAGTCTTAGGGAGCCTAGGGAGATTAGAGTATCGGTCGA,4.14 log2 normalized intensity
22,TCCTTTTGACCACAGTTATCTCCCCAGCTTGCCTAGGGAGATTAGAGTATCGGTCGA,2.47 log2 normalized intensity

row,Sequence,binding signal
1,CCTGAGAGGCCAGTTTGACCTTTGCATTCTGCCTAGGGAGATTAGAGTATCGGTCGA,7.56 log2 normalized intensity
2,TCTTTAGGCCAAACAAAAATATGGACTTTGGCCTAGGGAGATTAGAGTATCGGTCGA,5.84 log2 normalized intensity
3,TACCTTTCCTGCATTAACATCAACATGGACGCCTAGGGAGATTAGAGTATCGGTCGA,2.1 log2 normalized intensity
4,GACTGTCTTAGGAAAGAACAGGTCAAAGGTGCCTAGGGAGATTAGAGTATCGGTCGA,3.91 log2 normalized intensity
5,TCTCAAAAGTTTTTCCCTTCTGTTAGAATGGCCTAGGGAGATTAGAGTATCGGTCGA,-0.592 log2 normalized intensity
6,ACTACCTCTTTAGGCTGGACTCTGACCCATGCCTAGGGAGATTAGAGTATCGGTCGA,6.75 log2 normalized intensity
7,GGGACTAGCCTTATCTCAGATGAGACTTTGGCCTAGGGAGATTAGAGTATCGGTCGA,1.7 log2 normalized intensity
8,ACCTCCTGGGCCCAAGTGCTCCTCCCCATCGCCTAGGGAGATTAGAGTATCGGTCGA,3.37 log2 normalized intensity
9,ATCCCCTCCTGGACTTTGGTCTCATGGGCCGCCTAGGGAGATTAGAGTATCGGTCGA,6.4 log2 normalized intensity
10,TGGACTTTGGAATTAAGGAGATTTGGCTTTGCCTAGGGAGATTAGAGTATCGGTCGA,4.84 log2 normalized intensity
11,AGGGGCTGCTGGGAGTTGTAGTTTTTTGGGGCCTAGGGAGATTAGAGTATCGGTCGA,1.54 log2 normalized intensity
12,GAACATGGACTTTGAACCTCTCTTCTTTTTGCCTAGGGAGATTAGAGTATCGGTCGA,7.25 log2 normalized intensity
13,GGGGACCTTTGGCCTTTACCTGTTACTTATGCCTAGGGAGATTAGAGTATCGGTCGA,3.57 log2 normalized intensity
14,CATGAAGGTCTCCTTGACTTCAAAGGCATTGCCTAGGGAGATTAGAGTATCGGTCGA,0.693 log2 normalized intensity
15,TTCCCTAAGATTCTGGTCAAAGGTCAATGAGCCTAGGGAGATTAGAGTATCGGTCGA,7.36 log2 normalized intensity
16,ATATGAAAGAGCCATGGACTGCTGACCTTTGCCTAGGGAGATTAGAGTATCGGTCGA,6.32 log2 normalized intensity
17,ATGGTGGCCATTCTGATTTGATAAGATGTGGCCTAGGGAGATTAGAGTATCGGTCGA,0.774 log2 normalized intensity
18,GCCAGGACAAAGGTCCTGTGGCCTGGGGAGGCCTAGGGAGATTAGAGTATCGGTCGA,0.557 log2 normalized intensity
19,TCCCTTGCTCCACCCTTCTATCCCCTTATCGCCTAGGGAGATTAGAGTATCGGTCGA,2.8 log2 normalized intensity
20,ATGTGACCTTTTGGACCACAGAGTGACCTGGCCTAGGGAGATTAGAGTATCGGTCGA,5.16 log2 normalized intensity
21,CATCCTCATTGCCTCTGGGCTTTGATGGACGCCTAGGGAGATTAGAGTATCGGTCGA,1.64 log2 normalized intensity
22,GTTCTGTACTTTGGAACCTGAAAGAGCAACGCCTAGGGAGATTAGAGTATCGGTCGA,3.87 log2 normalized intensity

row,Sequence,binding signal
1,ACAGTAGACTTTTTTTTTCTTAATTGCCCTGCCTAGGGAGATTAGAGTATCGGTCGA,2.84 log2 normalized intensity
2,TGGTGCCCTCTGAGTGTTTGACCTTTCACCGCCTAGGGAGATTAGAGTATCGGTCGA,7.66 log2 normalized intensity
3,GAGGAGAGAGTAAATAATTGATGAAACAGGGCCTAGGGAGATTAGAGTATCGGTCGA,-0.991 log2 normalized intensity
4,ATTTGGACTTTTACTCTTAGAGATAATGGGGCCTAGGGAGATTAGAGTATCGGTCGA,2.13 log2 normalized intensity
5,ACCACATTCTCACCACTAGGAAACTGACCTGCCTAGGGAGATTAGAGTATCGGTCGA,3.23 log2 normalized intensity
6,CAAAGCATAGCAAGAGTGACCTTTGCTCCAGCCTAGGGAGATTAGAGTATCGGTCGA,8.97 log2 normalized intensity
7,CTTATCTTTGACCTTACCAGCCCACTCTTAGCCTAGGGAGATTAGAGTATCGGTCGA,1.9 log2 normalized intensity
8,CACACACACACAGCATTCCATTCATTTTAGGCCTAGGGAGATTAGAGTATCGGTCGA,-0.727 log2 normalized intensity
9,TTTCAAGAATGGAGAAAACAACATTCCTTGGCCTAGGGAGATTAGAGTATCGGTCGA,-0.213 log2 normalized intensity
10,GATTGGACTTTGGCCTGTGAATCCACATTCGCCTAGGGAGATTAGAGTATCGGTCGA,5.98 log2 normalized intensity
11,ACCATCCACGGATGCATGATTGCTCTCTACGCCTAGGGAGATTAGAGTATCGGTCGA,-0.932 log2 normalized intensity
12,CGCTCCCCTCCCCCACCCGCGGTCCGTCCCGCCTAGGGAGATTAGAGTATCGGTCGA,5.86 log2 normalized intensity
13,GCCCCAGCTCGCTCAGCTGGTTGCCCCTTTGCCTAGGGAGATTAGAGTATCGGTCGA,4.14 log2 normalized intensity
14,AGACAACCTTTGGTCACTTGTAAGATACTGGCCTAGGGAGATTAGAGTATCGGTCGA,2.43 log2 normalized intensity
15,TGTCACACTGGCCTTTGCCCTCGCTGGCGGGCCTAGGGAGATTAGAGTATCGGTCGA,4.25 log2 normalized intensity
16,GCTGTGTCCCACAGGGAAAGTATGGGTCAGGCCTAGGGAGATTAGAGTATCGGTCGA,1.12 log2 normalized intensity
17,CCCTCCCCCCACTCAAAATAGGAGTTAAGGGCCTAGGGAGATTAGAGTATCGGTCGA,2.45 log2 normalized intensity
18,CCTCTGCACCCCACCAAGGACTGGACCACCGCCTAGGGAGATTAGAGTATCGGTCGA,2.34 log2 normalized intensity
19,GGCTAGGGCAAAGATCAAACATACAGTAAAGCCTAGGGAGATTAGAGTATCGGTCGA,1.77 log2 normalized intensity
20,TTACCCTGCAGTGTGACCTTTGCCTTCTTGGCCTAGGGAGATTAGAGTATCGGTCGA,7.49 log2 normalized intensity
21,GGACTTCGCTCCGCCGCTAGGTGGCGGGCTGCCTAGGGAGATTAGAGTATCGGTCGA,1.42 log2 normalized intensity
22,AAAGACTTGCTCATTGATGAGTGACCTTTGGCCTAGGGAGATTAGAGTATCGGTCGA,6.15 log2 normalized intensity

row,Sequence,binding signal
1,CTTTGGCCAAGGGCAGTGTTTGCCCAGCTTGCCTAGGGAGATTAGAGTATCGGTCGA,0.106 log2 normalized intensity
2,GTAACCTTTGCCCCCCAAGTTGAAGCCATCGCCTAGGGAGATTAGAGTATCGGTCGA,5.16 log2 normalized intensity
3,TTTGGCCCCCAGAGCCCCGTGTCTCCCTACGCCTAGGGAGATTAGAGTATCGGTCGA,4.6 log2 normalized intensity
4,TTTCCCCGTCCCAAGCTGAGGTCTGGTGTCGCCTAGGGAGATTAGAGTATCGGTCGA,2.59 log2 normalized intensity
5,AGGCTGAAGGGAAGCTCTGGGAGTGCCCTTGCCTAGGGAGATTAGAGTATCGGTCGA,1.93 log2 normalized intensity
6,GGGTCATGGAGCTGGAGGGCAAAGGTCAGAGCCTAGGGAGATTAGAGTATCGGTCGA,7.97 log2 normalized intensity
7,CTATCACTGTCTAGCTGTGTAACCCTGGACGCCTAGGGAGATTAGAGTATCGGTCGA,1.48 log2 normalized intensity
8,TTAAAGGGCAGAAGAAGGGATTTAGATTAGGCCTAGGGAGATTAGAGTATCGGTCGA,-0.58 log2 normalized intensity
9,ATTTTCCCACTTGTATGTCCAAGGGTCACTGCCTAGGGAGATTAGAGTATCGGTCGA,4.44 log2 normalized intensity
10,TGTAACTAACAACTGACCTTGCAGGCCAGGGCCTAGGGAGATTAGAGTATCGGTCGA,-0.838 log2 normalized intensity
11,TTCCAGAGCCTTCAAAGGAAAGCAGGTGTTGCCTAGGGAGATTAGAGTATCGGTCGA,0.55 log2 normalized intensity
12,GCTGTGCCGAGCCTGCAGGTGAATGGAAACGCCTAGGGAGATTAGAGTATCGGTCGA,-0.549 log2 normalized intensity
13,TTATCATGTGGTATTAACATGTAAATATGAGCCTAGGGAGATTAGAGTATCGGTCGA,1.69 log2 normalized intensity
14,CTCCCAAGGTATCCTCCTAGAGTCCAAGGTGCCTAGGGAGATTAGAGTATCGGTCGA,2.68 log2 normalized intensity
15,CTGGACTATGCCTTGAACTTTAAGGCACCTGCCTAGGGAGATTAGAGTATCGGTCGA,1.07 log2 normalized intensity
16,GAGGTGGGCCCAGGGTTCTCTGTGACCTTTGCCTAGGGAGATTAGAGTATCGGTCGA,6.79 log2 normalized intensity
17,TTTTCAACATATACTTTGAACTTGTTTTTTGCCTAGGGAGATTAGAGTATCGGTCGA,2.27 log2 normalized intensity
18,TAACCCTACAGTCCTGCCACATCCCCCACAGCCTAGGGAGATTAGAGTATCGGTCGA,4.26 log2 normalized intensity
19,GGCTATACAATTCCAGCAAGGATGGGGGCAGCCTAGGGAGATTAGAGTATCGGTCGA,-0.832 log2 normalized intensity
